Design in all cases: scale not given: direction of the effect not stated beside the values
Test [1] addresses Protein translocase subunit SecA (Escherichia coli (strain K12)) (UniProt P10408). Put plainly: Assay to Identify E. coli SecA ATPase Inhibitors. Type of test: functional. Conditions: 30 µM.
Test [2] deals with T1, Ubiquitin-activating enzyme e1, putative (Leishmania donovani (strain BPK282A1)) (UniProt E9BSI1).
T1 sequence (whole entry): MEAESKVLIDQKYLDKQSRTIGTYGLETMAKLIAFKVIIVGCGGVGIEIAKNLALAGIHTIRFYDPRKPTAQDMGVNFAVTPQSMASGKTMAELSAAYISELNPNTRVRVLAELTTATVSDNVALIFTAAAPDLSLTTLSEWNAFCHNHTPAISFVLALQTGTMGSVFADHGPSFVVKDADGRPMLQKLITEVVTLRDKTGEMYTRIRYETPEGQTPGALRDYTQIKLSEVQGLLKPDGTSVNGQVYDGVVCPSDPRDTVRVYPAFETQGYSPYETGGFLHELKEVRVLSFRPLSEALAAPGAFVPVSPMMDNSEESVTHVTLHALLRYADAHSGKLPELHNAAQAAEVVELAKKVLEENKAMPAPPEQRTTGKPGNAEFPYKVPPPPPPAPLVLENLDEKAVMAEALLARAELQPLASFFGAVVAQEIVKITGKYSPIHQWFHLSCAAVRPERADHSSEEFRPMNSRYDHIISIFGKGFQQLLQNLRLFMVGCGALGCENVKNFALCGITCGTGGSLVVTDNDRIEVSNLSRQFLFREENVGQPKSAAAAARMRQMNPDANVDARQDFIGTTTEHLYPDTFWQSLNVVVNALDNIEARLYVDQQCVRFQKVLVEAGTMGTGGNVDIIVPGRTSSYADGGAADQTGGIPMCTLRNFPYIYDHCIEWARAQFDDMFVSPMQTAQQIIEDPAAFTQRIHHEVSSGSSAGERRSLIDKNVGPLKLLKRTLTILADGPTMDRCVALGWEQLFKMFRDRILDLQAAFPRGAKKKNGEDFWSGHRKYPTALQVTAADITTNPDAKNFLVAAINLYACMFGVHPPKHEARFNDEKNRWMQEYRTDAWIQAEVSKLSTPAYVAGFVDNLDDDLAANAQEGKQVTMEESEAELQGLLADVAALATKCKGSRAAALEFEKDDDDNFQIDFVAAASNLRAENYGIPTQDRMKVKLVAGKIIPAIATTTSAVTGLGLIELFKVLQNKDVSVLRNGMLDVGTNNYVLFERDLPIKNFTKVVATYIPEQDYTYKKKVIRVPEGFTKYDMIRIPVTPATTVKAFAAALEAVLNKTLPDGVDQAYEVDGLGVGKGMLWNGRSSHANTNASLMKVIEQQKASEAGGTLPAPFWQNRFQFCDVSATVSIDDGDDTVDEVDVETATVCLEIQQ
The test can be described thus: Leishmania donovani Ubiquitin Activating Enzyme (LdE1). It counts as functional. To be noted: 30 µM.

Test [3] has as its target AMP-activated protein kinase, AMPK (Homo sapiens) (UniProt P54646+O43741+P54619+Q9UGJ0+Q9Y478+Q13131+Q9UGI9). Put plainly: AMP-dependent Kinase enzyme assay. An in vitro enzyme assay that detects ADP turnover that is directly proportional to AMPK activity. This uses naive AMPK that is activated during the assay with MK-8722. It counts as functional. To be noted: 30 µM.

The target of test [4] is Sialic acid-binding Ig-like lectin 9 (Homo sapiens) (UniProt Q9Y336). Put plainly: Hs-Siglec9 ALPHAscreen SOP 20170721. Conditions: 10 µM. For orientation: Alpha assays give light when donor and acceptor beads are brought close together.
In test [5] the test system is Trypanosoma cruzi. Put plainly: Trypanosoma cruzi phosphomannomutase and mannose-1-phosphate guanylyltransferase assay. It counts as functional. Conditions: 10 µM.
Test [6] addresses T2, Arginase-2, mitochondrial (Homo sapiens) (UniProt P78540).
T2 sequence (whole entry): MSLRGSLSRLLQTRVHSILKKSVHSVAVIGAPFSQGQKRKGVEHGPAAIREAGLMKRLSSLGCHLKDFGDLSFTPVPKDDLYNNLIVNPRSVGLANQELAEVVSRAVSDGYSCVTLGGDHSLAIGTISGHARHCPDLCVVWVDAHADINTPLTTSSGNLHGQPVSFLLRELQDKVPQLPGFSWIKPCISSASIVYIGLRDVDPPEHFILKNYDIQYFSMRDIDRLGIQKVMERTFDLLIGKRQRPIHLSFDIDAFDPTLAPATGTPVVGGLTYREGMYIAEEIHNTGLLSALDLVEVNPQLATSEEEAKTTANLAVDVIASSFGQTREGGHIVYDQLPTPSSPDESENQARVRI
Put plainly: in vitro enzyme assay to detect the production of urea directly proportional to the activity of Arginase II. Note: in the data most compounds retested in dose-response had high values. Type of test: functional. To be noted: 33.3 µM.

Test [7] has as its target T3, Proteasome subunit beta (Trypanosoma cruzi) (UniProt O96673).
T3 sequence (whole entry): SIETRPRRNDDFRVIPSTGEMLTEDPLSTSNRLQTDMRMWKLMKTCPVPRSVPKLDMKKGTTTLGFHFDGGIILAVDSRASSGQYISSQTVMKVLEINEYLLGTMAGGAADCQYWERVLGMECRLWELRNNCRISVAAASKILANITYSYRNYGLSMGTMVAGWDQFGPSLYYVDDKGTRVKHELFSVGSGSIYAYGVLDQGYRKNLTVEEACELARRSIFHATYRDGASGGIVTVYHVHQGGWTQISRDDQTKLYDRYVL
The test can be described thus: Trypanosoma cruzi proteasome chymotrypsin-like activity (TcProtChymo) assay. Note: in the data most compounds retested in dose-response had high values. Conditions: 9.37 µM. It counts as functional.

The species named for test [8] is Homo sapiens. The test can be described thus: To identify inhibition of the IFN signalling (Jak-Stat) pathway via expression of an eGFP reporter gene under the control of an IFN-stimulated response element (ISRE) containing MxA promoter. It counts as functional. To be noted: 30 µM. In general terms: A reporter such as luciferase makes a cellular process visible.

Test [9] has as its target T4, Tyrosyl-tRNA synthetase, putative (Trypanosoma cruzi (strain CL Brener)) (UniProt Q4DSP6).
T4 sequence (whole entry): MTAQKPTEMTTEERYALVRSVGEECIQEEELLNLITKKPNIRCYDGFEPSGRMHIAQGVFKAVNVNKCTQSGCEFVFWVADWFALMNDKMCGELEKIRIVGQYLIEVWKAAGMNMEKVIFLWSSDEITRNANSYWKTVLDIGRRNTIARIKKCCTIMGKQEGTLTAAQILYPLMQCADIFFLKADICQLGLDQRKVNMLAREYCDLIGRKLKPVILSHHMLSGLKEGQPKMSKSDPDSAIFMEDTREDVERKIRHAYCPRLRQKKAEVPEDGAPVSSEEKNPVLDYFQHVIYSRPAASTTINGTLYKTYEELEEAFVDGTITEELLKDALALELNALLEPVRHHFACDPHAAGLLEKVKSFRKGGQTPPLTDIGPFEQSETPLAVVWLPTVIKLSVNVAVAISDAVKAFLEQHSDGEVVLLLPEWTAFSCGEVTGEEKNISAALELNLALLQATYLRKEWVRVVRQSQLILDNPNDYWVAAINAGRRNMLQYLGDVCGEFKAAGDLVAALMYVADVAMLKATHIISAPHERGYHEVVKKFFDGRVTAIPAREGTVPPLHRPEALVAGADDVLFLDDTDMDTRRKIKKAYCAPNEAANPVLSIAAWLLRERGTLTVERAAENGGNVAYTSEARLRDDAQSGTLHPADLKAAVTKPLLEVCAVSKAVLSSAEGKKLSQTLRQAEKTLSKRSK
Put plainly: Trypanosoma cruzi tyrosyl tRNA synthetase (TcYRS) _High Tyrosine SOP. Note: in the data most compounds retested in dose-response had high values. Type of test: functional. To be noted: 30 µM.

For test [10], the target named is T4, Tyrosyl-tRNA synthetase, putative (Trypanosoma cruzi (strain CL Brener)). The test can be described thus: Trypanosoma cruzi tyrosyl tRNA synthetase (TcYRS) SOP. It counts as functional. To be noted: 30 µM.
For test [11], the target named is Chromo domain-containing protein 1 (Saccharomyces cerevisiae (strain ATCC 204508 / S288c) (Baker's yeast)) (UniProt P32657). Put plainly: ScCHD-1 Enzyme Inhibition Assay. Note: in the data most compounds retested in dose-response had high values. It counts as functional. Conditions: 30 µM.

The structures appear in SMILES notation. For some assays here: Measured potencies and affinities stand elsewhere.

Sequence of Protein translocase subunit SecA (Escherichia coli (strain K12)) (P10408 whole entry): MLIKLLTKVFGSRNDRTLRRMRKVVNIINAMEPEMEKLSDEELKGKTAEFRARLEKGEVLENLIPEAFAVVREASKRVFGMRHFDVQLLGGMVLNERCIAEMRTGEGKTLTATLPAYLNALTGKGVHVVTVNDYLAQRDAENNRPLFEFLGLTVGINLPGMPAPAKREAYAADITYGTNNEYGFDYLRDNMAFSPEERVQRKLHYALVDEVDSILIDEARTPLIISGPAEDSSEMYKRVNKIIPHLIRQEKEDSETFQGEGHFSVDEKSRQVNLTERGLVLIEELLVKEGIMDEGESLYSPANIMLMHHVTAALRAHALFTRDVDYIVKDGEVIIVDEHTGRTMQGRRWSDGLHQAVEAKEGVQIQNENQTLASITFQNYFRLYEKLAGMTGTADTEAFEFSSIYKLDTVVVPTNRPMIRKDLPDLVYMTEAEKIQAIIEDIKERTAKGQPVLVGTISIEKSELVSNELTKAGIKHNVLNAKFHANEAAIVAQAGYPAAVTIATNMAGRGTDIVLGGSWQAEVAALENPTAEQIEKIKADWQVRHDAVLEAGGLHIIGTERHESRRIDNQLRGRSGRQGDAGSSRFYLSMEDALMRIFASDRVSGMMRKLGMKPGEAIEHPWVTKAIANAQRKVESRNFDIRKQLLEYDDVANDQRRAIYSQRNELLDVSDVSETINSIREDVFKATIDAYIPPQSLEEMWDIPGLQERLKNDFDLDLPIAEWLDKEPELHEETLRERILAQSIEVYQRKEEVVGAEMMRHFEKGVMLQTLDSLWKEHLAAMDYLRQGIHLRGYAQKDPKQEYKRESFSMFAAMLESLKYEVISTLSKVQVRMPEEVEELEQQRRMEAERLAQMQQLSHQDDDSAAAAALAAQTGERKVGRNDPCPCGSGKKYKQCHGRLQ
Sequence of Sialic acid-binding Ig-like lectin 9 (Homo sapiens) (Q9Y336 whole entry): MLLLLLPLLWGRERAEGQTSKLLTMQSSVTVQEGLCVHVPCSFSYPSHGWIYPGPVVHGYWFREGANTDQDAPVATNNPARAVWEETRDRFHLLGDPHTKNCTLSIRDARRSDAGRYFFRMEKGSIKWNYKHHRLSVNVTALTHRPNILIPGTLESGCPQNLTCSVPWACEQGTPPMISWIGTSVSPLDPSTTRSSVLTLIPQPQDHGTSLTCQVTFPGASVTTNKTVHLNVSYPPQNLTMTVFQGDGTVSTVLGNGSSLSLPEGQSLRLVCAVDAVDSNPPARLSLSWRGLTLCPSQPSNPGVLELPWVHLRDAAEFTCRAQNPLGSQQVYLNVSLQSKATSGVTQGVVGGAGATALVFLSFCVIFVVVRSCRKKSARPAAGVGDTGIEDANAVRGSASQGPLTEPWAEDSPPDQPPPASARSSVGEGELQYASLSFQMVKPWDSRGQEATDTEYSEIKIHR
Sequence of Chromo domain-containing protein 1 (Saccharomyces cerevisiae (strain ATCC 204508 / S288c) (Baker's yeast)) (P32657 whole entry, the tested form may be a part): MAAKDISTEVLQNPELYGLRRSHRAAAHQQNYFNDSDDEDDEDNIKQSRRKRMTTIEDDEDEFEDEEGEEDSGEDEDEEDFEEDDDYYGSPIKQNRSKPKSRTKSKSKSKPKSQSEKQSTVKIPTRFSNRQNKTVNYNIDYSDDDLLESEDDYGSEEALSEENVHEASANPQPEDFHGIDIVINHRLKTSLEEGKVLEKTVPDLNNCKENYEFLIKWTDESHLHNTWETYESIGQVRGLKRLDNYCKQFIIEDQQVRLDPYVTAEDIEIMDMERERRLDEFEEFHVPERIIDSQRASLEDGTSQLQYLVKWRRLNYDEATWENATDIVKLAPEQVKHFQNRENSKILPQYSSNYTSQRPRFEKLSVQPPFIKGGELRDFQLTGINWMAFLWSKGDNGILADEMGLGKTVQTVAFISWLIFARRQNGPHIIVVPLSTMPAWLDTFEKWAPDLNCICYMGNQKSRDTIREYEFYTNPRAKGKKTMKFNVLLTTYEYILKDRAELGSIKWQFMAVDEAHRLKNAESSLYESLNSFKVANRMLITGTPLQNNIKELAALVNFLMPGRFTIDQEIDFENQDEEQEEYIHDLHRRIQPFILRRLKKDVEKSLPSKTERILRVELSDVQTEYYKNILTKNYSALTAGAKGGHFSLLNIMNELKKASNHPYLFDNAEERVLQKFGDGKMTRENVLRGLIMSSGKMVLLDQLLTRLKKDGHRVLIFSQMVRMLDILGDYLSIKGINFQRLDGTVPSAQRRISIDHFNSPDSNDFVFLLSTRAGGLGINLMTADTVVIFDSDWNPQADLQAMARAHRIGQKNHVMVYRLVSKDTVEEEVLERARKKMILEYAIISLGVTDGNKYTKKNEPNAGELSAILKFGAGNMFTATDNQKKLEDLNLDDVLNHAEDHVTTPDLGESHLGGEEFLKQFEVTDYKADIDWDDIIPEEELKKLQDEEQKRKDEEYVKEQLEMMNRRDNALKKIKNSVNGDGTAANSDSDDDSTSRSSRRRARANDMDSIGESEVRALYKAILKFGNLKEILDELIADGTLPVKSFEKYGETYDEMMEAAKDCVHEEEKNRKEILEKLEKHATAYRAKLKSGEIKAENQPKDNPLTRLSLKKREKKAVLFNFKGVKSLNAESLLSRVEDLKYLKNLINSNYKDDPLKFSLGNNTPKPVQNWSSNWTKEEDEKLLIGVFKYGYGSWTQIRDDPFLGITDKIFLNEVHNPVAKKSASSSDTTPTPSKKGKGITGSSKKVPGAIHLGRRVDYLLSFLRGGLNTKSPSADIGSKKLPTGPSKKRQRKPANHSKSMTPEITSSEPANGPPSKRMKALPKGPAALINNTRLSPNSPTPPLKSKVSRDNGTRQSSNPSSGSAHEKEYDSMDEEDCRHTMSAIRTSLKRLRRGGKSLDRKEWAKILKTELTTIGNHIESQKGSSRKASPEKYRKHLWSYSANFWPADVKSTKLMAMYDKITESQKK

For `O=C(NCCN1CCCCCC1=O)c1n[nH]c(=O)c2ccccc12`, the Percent Effect in test [1] is -2.33%; in test [2], 15.6%; in test [3] it was 17.8%; in test [4] it was -3.89%; in test [5], -11.1%; in [6] it was 2.13%. Moreover, the Percent Effect in [7] was 6.42%; in [8], 27.5%; in [9] it was -6.8%; in [10] it was 9.76%; in test [11], -3%.
On to `CN(Cc1ccco1)Cc1ccccc1CNC(=O)c1ccc[nH]1`, for which the Percent Effect in test [1] is 0.847%; in [2] it was -10.8%; in test [3] it was -0.911%; in test [4] it was 10%; in [5], 2.32%; in test [6], 14.3%. For the same compound, the Percent Effect in test [7] was 9.31%; in test [8], 19.5%; in test [9], 3.7%; in [10], 12.2%; in test [11] it was -4.76%.
Turning to `Cc1ccsc1C(=O)N1CC(C(=O)N2CCOCC2)C2(CCOCC2)C1` (stereo not given), the Percent Effect in test [1] was -7%; in [2] it was 2.6%; in test [3] it was 117%; in test [4], -9.65%; in test [5] it was -8.38%; in [6] it was 0.645%. In addition, the Percent Effect is 13.1% in test [7]; 0.0644% in test [8]; -4.23% in test [9]; -8.97% in [10]; -5.38% in [11].
In the case of `CCN(CC)C(=O)CCn1ncc2c(Cl)cccc21`, the Percent Effect in test [1] was -0.381%; in test [2], 1.33%; in test [3] it was 3.83%; in [4] it was 7.06%; in test [5] it was -5.89%; in [6], -17.1%. The Percent Effect is 16.1% in test [7]; 0.421% in [8]; 0% in [9]; 2.56% in [10]; -11.2% in test [11].
Turning to `O=C(NS(=O)(=O)c1cc(Cl)sc1Cl)c1cccc2c1OCCO2`, the Percent Effect in test [1] is -8.74%; in test [2], -11%; in test [3] it was 3.09%; in test [4], -2.91%; in test [5] it was -6.07%; in [6], -1.36%. The Percent Effect was 13.5% in [7]; 24.9% in test [8]; -22.6% in [9]; -42.5% in test [10]; -4.53% in [11].
Consider `CS(=O)(=O)N1CCc2c(cccc2NC(=O)CC(F)(F)F)C1`, for which the Percent Effect in test [1] is -3.17%; in [2] it was 5.26%; in test [3], 4.53%; in test [4] it was -1.3%; in [5] it was -2.04%; in test [6] it was 0%. Further, the Percent Effect in test [7] is 11.8%; in test [8], -9.3%; in [9], 4.25%; in test [10] it was 10.4%; in [11] it was -6.43%.
In the case of `CC(NC1CCN(CCS(C)(=O)=O)CC1)c1ccc(Cl)cc1` (stereo not given), the Percent Effect in test [1] is -1.94%; in test [2], 0%; in test [3] it was -3.49%; in test [4], 0.142%; in [5] it was -5.02%; in test [6], -0.476%. The Percent Effect was 3.62% in test [7]; 21.6% in test [8]; 0.529% in [9]; 7.32% in test [10]; -2.22% in test [11].
On to `O=C1CC[C@H]2[C@H](CCN2C(=O)C2CCOCC2)N1Cc1ccncc1`, for which the Percent Effect was -2.75% in test [1]; 22.7% in [2]; -7.93% in [3]; 0.426% in test [4]; 2.95% in [5]; -3.35% in test [6]. Besides, the Percent Effect in [7] is 17.7%; in test [8], -2.05%; in test [9] it was 6.35%; in test [10], 15.4%; in test [11], -9.4%.
Consider `CN(C(=O)c1cccc(C(=O)NCC(F)(F)F)c1)c1ccccc1`, for which the Percent Effect in [1] is -6.02%; in test [2], -2.6%; in test [3] it was -0.584%; in test [4], 2.53%; in test [5], -5.8%; in test [6] it was -6.9%. Also, the Percent Effect in test [7] was 9.82%; in test [8], 7.29%; in test [9], -1.07%; in [10] it was -8.64%; in test [11] it was 0.0055%.
`CC1CCN(C(=O)c2ccn(COc3ccc(F)cc3)n2)CC1`: the Percent Effect in test [1] is -1.66%; in test [2], 5.2%; in test [3], -0.0433%; in test [4] it was 10.1%; in test [5] it was 2.26%; in test [6] it was -5.52%. For the same compound, the Percent Effect in test [7] was 25%; in test [8] it was -6.17%; in test [9] it was 6.45%; in test [10] it was 16.1%; in [11] it was -3.54%.
